From PubChem BioAssay (NCATS) come the findings set out here.

Test [1] in a line: qHTS Assay for Identifying Gametocytocidal Compounds (AID 743244).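 Also: % is scaled to controls: 0 for no effect and ±100 for the full control effect; actives lower the fluorescent signal which means gametocytes are killed.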 The following applies: P. falciparum 3D7 stage III-V gametocytes, alamarBlue, 72 h; max response: stronger effect = lower value. Summed up: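 P. falciparum 3D7 stage III–V gametocytes (20,000 cells/well) were exposed to compounds for 72 h at 37 °C, 5% CO2. AlamarBlue was then added for 24 h; decreased resorufin fluorescence (Ex 525/Em 598 nm) indicated loss of viability.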
For orientation: qHTS replaces the single test concentration by a dilution series.

Test [2] in a line: qHTS profiling for inhibitors of Plasmodium falciparum (3D7) proliferation (AID 743322; call rule not given here;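 also: infected erythrocytes exposed to compound for 72 h before lysis; 100% = DMSO vehicle wells and 0% = 0.29 µM artemisinin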). The following applies: P. falciparum 3D7 proliferation; at 28.7 µM (top of the series) unless noted. The essentials: (§1)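 Parasite DNA was quantified by SYBR Green I fluorescence (ex 485, em 535 nm) after overnight lysis in saponin/Triton buffer at room temperature. Cultures at 0.3% parasitemia and 2.5% hematocrit were first exposed to compound for 72 h at 37 C; signals were normalised to artemisinin (0.29 uM) and vehicle wells.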

A short description of test [3]: qHTS profiling for inhibitors of Plasmodium falciparum (DD2) proliferation (AID 743323; call rule not given here). To be noted: lower = more inhibition; at 28.7 µM (top of the series) unless noted. The essentials: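 SYBR Green fluorescence (ex 485, em 535 nm) of lysed cultures gives parasite DNA content; wells normalized to artemisinin (0.29 uM) and DMSO controls. Infected red cells: 0.3% parasitemia, 2.5% hematocrit, 72 h, 37 C.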

A short description of test [4]: qHTS profiling for inhibitors of Plasmodium falciparum (HB3) proliferation (AID 743324).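 Also: 100% = DMSO vehicle wells and 0% = artemisinin-treated control wells.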 To be noted: Plasmodium falciparum HB3 blood-stage proliferation; at 28.7 µM (top of the series) unless noted. The essentials: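 SYBR Green fluorescence (485 ex/535 em) of lysed cultures, incubated overnight at room temperature in the dark, quantifies parasite DNA. Infected erythrocytes at 0.3% parasitemia and 2.5% hematocrit were exposed 72 h; values normalized to DMSO and 0.29 uM artemisinin controls.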

Test [5] in a line: qHTS profiling of the MIPE4 collection as inhibitors of Plasmodium falciparum (3D7) proliferation (AID 743344; call rule not given here;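 also: scaled between DMSO vehicle wells and 0.29 µM artemisinin as full inhibition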). The following applies: P. falciparum 3D7 in erythrocytes, SYBR Green DNA fluorescence, 72 h; at 28.5 µM (top of the series) unless noted. Summed up:
as §1

The nature of test [6]: qHTS profiling of the MIPE4 collection as inhibitors of Plasmodium falciparum (DD2) proliferation (AID 743345; call rule not given here). To be noted: P. falciparum Dd2 in erythrocytes, SYBR Green DNA, 72 h; at 28.5 µM (top of the series) unless noted. Summed up:
as §1

A short description of test [7]: qHTS profiling of the MIPE4 collection as inhibitors of Plasmodium falciparum (DD2) proliferation (Rep 2) (AID 743346; call rule not given here). The following applies: P. falciparum Dd2 in erythrocytes, SYBR Green DNA, 72 h; at 28.5 µM (top of the series) unless noted. Summed up:
as §1

Test [8] can be described thus: qHTS for compounds that reverse cellular toxicity of Amyloid beta (A-beta) peptide in yeast: LOPAC Validation Assay (AID 720559).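 Also: plate controls were DMSO for no effect and equimolar ferric chloride plus clioquinol rescue for full effect.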 Summed up: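 Medium dispensed, compounds pinned, A-beta yeast suspension added; plates held at 30 C for 48 hr; absorbance measured at 600 nm to gauge growth; values scaled between DMSO and FeCl3/clioquinol (equimolar) controls.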
Test [9] can be described thus: qHTS for Activators of Parkin Expression: LOPAC Validation Assay (NLuc Reporter) (AID 720572). Summed up: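 NLuc signal, read 10 min after reagent and following a prior FLuc read, is normalized to DMSO (0) and positive controls (100%). Cells: neuronal Parkin-promoter coincidence reporter line; compounds tested 7-point, 24 h, 37 C, 5% CO2.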
Test [10] in a line: qHTS for Activators of Parkin Expression: LOPAC Validation Assay (FLuc Reporter) (AID 720573). Summed up:
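Cells seeded, 24 h; compounds pinned, 7-pt dose response; 24 h at 37 C/5% CO2; volume reduced; FLuc reagent 10 min RT; luminescence read. Normalization: DMSO = 0, positive control = 100%.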

Test [11] can be described thus: qHTS assay for small molecule agonists of the antioxidant response element (ARE) signaling pathway measured by Nrf2-dependant transcriptional activity (AID 720636; active = well fitted curve in the direction sought with a large enough effect in the repeat runs; an effect the other way counts as inactive or inconclusive;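 also: HepG2 cells with an ARE-driven luciferase reporter; % of control where 0% means no effect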). The essentials:
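Attachment 6 hr at 37 C, then compound versus DMSO vehicle for 16 hr in ARE-luc HepG2 cells (1% dialyzed FBS); luminescence recorded 30 min after ONE-Glo addition at room temperature.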

Test [12] in a line: qHTS assay for small molecule agonists of the antioxidant response element (ARE) signaling pathway measured by Nrf2-dependant transcriptional activity - cell viability counter screen (AID 720653; active = well fitted curve in the direction sought with a large enough effect in the repeat runs; an effect the other way counts as inactive or inconclusive; also: % is scaled to controls: 0 for no effect and ±100 for the full control effect). The following applies: ARE-bla HepG2 viability, CellTiter-Glo ATP luminescence, 16 h; stronger effect = lower value. The essentials:
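ARE-bla HepG2 cells treated with compounds for 16 h at 37C; this counter screen measures viability as intracellular ATP by CellTiter-Glo luminescence after 30 min at room temperature.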

Test [13] addresses T1, Hexokinase-4 (Homo sapiens) + Glucokinase regulatory protein (Homo sapiens) (UniProt P35557+Q14397). Description: qHTS assay for inhibitors of recombinant human GCK-GKRP interaction: Diaphorase-coupled assay (AID 743205). Summed up: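 25 mM Hepes pH 7.6, 5 mM glucose, 0.4 mM ATP, 4 U/ml G6PDH; 10 nM each GST-GCK/FLAG-GKRP. Kinetic fluorescence read, 1/min × 30 min. Normalized: DMSO ± enzyme = max/min.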

Test [14] deals with T1, Hexokinase-4 (Homo sapiens) + Glucokinase regulatory protein (Homo sapiens). The test is described as follows: qHTS assay for inhibitors of recombinant human GCK-GKRP interaction: ADP-Glo assay (AID 743206).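 Also: plate controls were DMSO plus enzyme for no effect and no enzyme for full effect.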 Summed up:
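Pin-transferred compounds meet a 15 nM GST-GCK/15 nM FLAG-GKRP/2 uM S6P mix (dispense concentrations). ATP is then added to 0.4 mM final with 5 mM glucose, and the reaction runs 60 min at room temperature. ADP is quantified luminescently.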

For test [15] the target is unchanged. The test is described as follows: qHTS assay for inhibitors of recombinant human GCK-GKRP interaction: HTRF assay (AID 743207).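 Also: 0% = DMSO with GCK present and -100% = DMSO wells lacking GCK.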 Summed up: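 5 nM GST-GCK + 5 nM FLAG-GKRP + 2 uM S6P, pH 7.1 buffer (25 mM Hepes, 2 mM MgCl2, 25 mM KCl, 1 mM DTT, Tween/BSA); pin-transferred cpd; anti-FLAG XL665/anti-GST K; 60 min RT; HTRF.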
The nature of test [16]: qHTS assay for cell viability of HEK293 cells (AID 743288). Also: % is scaled to controls: 0 for no effect and ±100 for the full control effect; nearly all actives have a fitted effect of over 50% in size. To be noted: ATP luminescence (CellTiter-Glo), 18 h; max response: stronger effect = lower value. Summed up:
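Viable-cell counts were inferred from luciferase-based ATP content in HEK293 cells seeded at 2,000/well, pre-incubated ≥5 h, then dosed with DMSO-solubilised compounds for 18 h at 37 C.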

Test [17] in a line: qHTS assay for cell viability of the p53RE-bla HCT-116 cell line (AID 743292). Also: % is scaled to controls: 0 for no effect and ±100 for the full control effect; nearly all actives have a fitted effect of over 55% in size. Summed up:
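Compound-exposed HCT-116 (p53RE-bla) cells, 4,000 per well, were kept 16 h at 37 C following a 5 h preincubation. Cell number was estimated from total ATP by CellTiter-Glo luminescence read after 30 min at room temperature.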

The nature of test [18]: qHTS profiling of the MIPE4 collection as inhibitors of Plasmodium falciparum (HB3) proliferation (AID 743347; call rule not given here;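 also: plate controls were DMSO vehicle wells for no effect and artemisinin wells for full effect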). To be noted: P. falciparum HB3 in erythrocytes, SYBR Green DNA, 72 h; at 28.5 µM (top of the series) unless noted. Summed up:
as §1

Several values for one entry are separate records, joined by “and”; a condition that tells them apart may be missing. Identical values can stand only once. Records with an inconclusive call do not appear. Activity calls are given as the source filed them. Unless noted, calls follow the shape of the dose curve; as a rule, active = well fitted curve in the direction sought with a large enough effect; inconclusive = small, poorly fitted or top-dose-only effect, or another doubt; inactive = no such curve, though single readings can be large; an effect the other way counts as inactive or inconclusive.

T1 sequence (P35557 whole entry, looked up): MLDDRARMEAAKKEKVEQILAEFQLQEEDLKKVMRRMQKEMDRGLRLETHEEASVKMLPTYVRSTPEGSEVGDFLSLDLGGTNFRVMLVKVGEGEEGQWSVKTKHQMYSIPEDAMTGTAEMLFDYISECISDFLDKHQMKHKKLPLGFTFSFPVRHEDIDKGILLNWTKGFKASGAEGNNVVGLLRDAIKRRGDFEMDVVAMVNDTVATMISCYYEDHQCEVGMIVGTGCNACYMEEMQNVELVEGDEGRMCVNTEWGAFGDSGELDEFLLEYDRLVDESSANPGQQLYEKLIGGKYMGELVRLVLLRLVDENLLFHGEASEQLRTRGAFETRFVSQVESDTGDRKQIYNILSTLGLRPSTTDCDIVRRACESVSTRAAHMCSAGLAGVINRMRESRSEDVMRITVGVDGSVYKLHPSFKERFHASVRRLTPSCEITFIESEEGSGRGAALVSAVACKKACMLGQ
T1 sequence (Q14397 whole entry, looked up): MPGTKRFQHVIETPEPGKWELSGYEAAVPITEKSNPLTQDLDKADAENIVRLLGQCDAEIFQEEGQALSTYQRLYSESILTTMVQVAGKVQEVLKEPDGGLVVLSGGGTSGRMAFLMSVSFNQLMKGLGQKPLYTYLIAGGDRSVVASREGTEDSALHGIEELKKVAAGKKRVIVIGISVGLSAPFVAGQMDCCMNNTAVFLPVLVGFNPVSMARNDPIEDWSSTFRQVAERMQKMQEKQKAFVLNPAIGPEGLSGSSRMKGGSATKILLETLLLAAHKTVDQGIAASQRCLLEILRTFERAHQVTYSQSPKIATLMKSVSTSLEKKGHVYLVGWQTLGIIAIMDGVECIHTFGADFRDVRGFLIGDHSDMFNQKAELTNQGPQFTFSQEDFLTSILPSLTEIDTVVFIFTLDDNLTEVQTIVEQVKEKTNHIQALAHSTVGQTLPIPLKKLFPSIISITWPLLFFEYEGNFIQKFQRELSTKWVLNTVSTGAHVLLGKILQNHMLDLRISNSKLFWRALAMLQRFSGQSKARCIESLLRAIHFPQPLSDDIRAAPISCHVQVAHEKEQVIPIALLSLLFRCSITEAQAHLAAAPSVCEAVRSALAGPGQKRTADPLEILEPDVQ

On to `CC(C)c1onc(-c2c(Cl)cccc2Cl)c1COc1ccc(/C=C/c2cccc(C(=O)O)c2)c(Cl)c1`, for which the max response in test [1] is 14.5% (inactive). In addition, the remaining parasite growth % (stronger effect = lower value) in test [2] is 28.5%. Besides, the activity, percent of control in [3] stood at 74.9%. Also, in [4], the remaining proliferation (% of control), lower = more inhibition was determined as 71.7%.
`O=C(OCC#CCSc1nnc(-c2ccc3ccccc3c2)o1)c1cc2ccccc2s1`: the max response in test [1] was 9.28% (inactive). The remaining parasite growth % (stronger effect = lower value) in test [2] is 117%. Further, the activity, percent of control in test [3] was found to be 105%.
On to `CNC(=O)c1ccccc1Sc1ccc2c(/C=C/c3ccccn3)n[nH]c2c1`, for which the max response in [1] was 40.9% (inactive).
On to `COc1cc(F)c(F)c(Nc2ccc(I)cc2F)c1NS(=O)(=O)C1(C[C@H](O)CO)CC1`, for which the max response in [1] was 19.8% (inactive). For the same compound, the remaining parasite growth % (stronger effect = lower value) in [2] amounted to 83.5%. Besides, the activity, percent of control in [3] amounted to 78.6%. Also, the remaining proliferation (% of control), lower = more inhibition in test [4] was 39.5%. Also, the parasite growth, % of DMSO control in test [5] turned out to be 45.3%. In [6], this compound returned a parasite growth remaining, % of DMSO control (lower = more inhibition) of 71.1%. Moreover, the parasite growth, % of control (lower = inhibition) in test [7] was 26.7%.
In the case of `O=NN(CCCl)C(=O)NCCCl`, the compound was called inactive in test [8], in [10], in [11], in test [13], in test [14] and in [15]. For the same compound, the Potency result in test [9] and in [17] was “inactive” in each case. For the same compound, the max response was -0.208% (inactive) in test [12]; 10.6% (inactive) and 5.39% (inactive) in test [1]; -8.57% (inactive) in test [16].
Turning to `Cc1cc(C=c2sc3nc4ccccc4n3c2=O)c(C)n1-c1ccccc1`, in test [1], the max response is 11.9% (inactive). Also, in test [2], the remaining parasite growth % (stronger effect = lower value) came to 37.9%. Also, in [3], the activity, percent of control worked out at 101%. Besides, in test [4], the remaining proliferation (% of control), lower = more inhibition is 116%. In test [5], this compound had a parasite growth, % of DMSO control of 84.9%. The same compound had a parasite growth remaining, % of DMSO control (lower = more inhibition) in test [6] of 93.2%. The same compound showed a parasite growth, % of control (lower = inhibition) in test [7] of 73%.
For the compound `COc1ccc2nc(S(=O)Cc3ncc(C)c(OC)c3C)[nH]c2c1` (centres undefined), the max response is 1.66% (inactive) in test [12]; -5.18% (inactive) and -4.42% (inactive) in test [1]; -16.7% (inactive) in [16]. The Potency entry in [17] was “inactive”. In [2], the remaining parasite growth % (stronger effect = lower value) was 91.3% and 101%. The activity, percent of control in [3] was 93.3% and 100%. In addition, in [4], the remaining proliferation (% of control), lower = more inhibition is 79.1% and 76.7%. Moreover, the parasite growth, % of DMSO control in test [5] was 61.2%. The compound further gave a parasite growth remaining, % of DMSO control (lower = more inhibition) in test [6] of 95%. The same compound came in with a parasite growth, % of control (lower = inhibition) in test [7] of 72.1%. The same compound had a growth, % of control in test [18] of 84.6%.
